Assay [1] is described as follows: anti-His antibody binders, primary screen, artefact control for SMM control protein annotation, biochemical, small-molecule microarray, 635 nm fluorescence (AID 1128).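 Further: score merges feature fluorescence with signal-to-noise for each printed compound spot.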 Particulars: anti-His Alexa647 antibody binding, higher = more signal.
In assay [2] the test system is Human papillomavirus type 1a E7 protein (residues 1-88). Put plainly: HPV1a E7 small-molecule binders, primary screen, biochemical, small-molecule microarray, residues 1-88, 635 nm (AID 1129). Particulars: small-molecule microarray binding, fluorescence 635 nm; higher = more signal.
For assay [3], the target named is Focal adhesion kinase 1 (Homo sapiens) (UniProt Q05397). Description: small-molecule microarray binders of FAK, primary screen, biochemical, 635/667 nm fluorescence, BSA, DTT (AID 1130).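 Further: composite of spot emission at 667 nm and signal to noise over triplicate slides.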 Particulars: PTK2 binding, 635 nm fluorescence, higher = more signal.
The test system of assay [4] is Fibrinogen (Alexa647-labelled). Put plainly: fibrinogen binders on compound microarrays, profiling panel, artefact control for SMM control-protein annotation, biochemical, small-molecule microarray, 635/667 nm fluorescence (AID 1131).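 Further: z-score merges 667 nm fluorescence with per-spot signal-to-noise over triplicate slides.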 As to conditions: fibrinogen-A647 binding fluorescence, higher = more signal.
The target in assay [5] is Follistatin (Homo sapiens) (UniProt P19883). Description: follistatin binders on small-molecule microarrays, primary screen, biochemical, small-molecule microarray, 635/667 nm fluorescence (AID 1132). Particulars: FST binding, 635 nm fluorescence, higher = more signal.
The target of assay [6] is Fibroblast growth factor 2 (Homo sapiens) (UniProt P09038). Put plainly: FGF2 binders on small-molecule microarrays, primary screen, biochemical, small-molecule microarray, 635/667 nm fluorescence (AID 1133). Particulars: small-molecule microarray binding, FGF2, fluorescence 635/667; higher = more signal.
Assay [7] in a line: mitochondrial membrane potential change in A549 cells, profiling panel, cell-based, JC-1 fluorescence, basal, 24 h, 100 nL (AID 1138).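 Further: A549 lung adenocarcinoma cells under basal conditions with no added stimulus; test concentration not given here.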 Particulars: higher = more signal.
Another assay has as its system Lefty1. Description: Lefty1 binders on small-molecule microarrays, primary screen, biochemical, small-molecule microarray, 635/667 nm fluorescence (AID 1139). As to conditions: small-molecule microarray binding, fluorescence 635/667; higher = more signal.
Assay [8] concerns wheat germ agglutinin (Triticum aestivum), Alexa647-labelled. Put plainly: wheat germ agglutinin binders on compound microarrays, profiling panel, artefact control for SMM control-protein annotation, biochemical, small-molecule microarray, 635/667 nm fluorescence (AID 1140).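 Further: score merges 667 nm feature emission with signal to noise over triplicate slides.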 As to conditions: WGA-A647 binding, 635 nm fluorescence, higher = more signal.
For assay [9], the target named is Luciferin 4-monooxygenase (Photinus pyralis) (UniProt P08659). Description: firefly luciferase enzyme inhibitors, primary screen, biochemical, luminescence, purified enzyme, 2006 set (AID 1141).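 Further: cell-free assay with purified firefly luciferase at 100 ng per well in PBS; test concentration not given here.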 Particulars: SteadyGlo luminescence, 30 min, higher = more signal, called active from +8 up or from −8 down.

Molecules are shown by their SMILES. Active and inactive are the calls of the source.

Chain of Luciferin 4-monooxygenase (Photinus pyralis) (P08659 whole entry, looked up): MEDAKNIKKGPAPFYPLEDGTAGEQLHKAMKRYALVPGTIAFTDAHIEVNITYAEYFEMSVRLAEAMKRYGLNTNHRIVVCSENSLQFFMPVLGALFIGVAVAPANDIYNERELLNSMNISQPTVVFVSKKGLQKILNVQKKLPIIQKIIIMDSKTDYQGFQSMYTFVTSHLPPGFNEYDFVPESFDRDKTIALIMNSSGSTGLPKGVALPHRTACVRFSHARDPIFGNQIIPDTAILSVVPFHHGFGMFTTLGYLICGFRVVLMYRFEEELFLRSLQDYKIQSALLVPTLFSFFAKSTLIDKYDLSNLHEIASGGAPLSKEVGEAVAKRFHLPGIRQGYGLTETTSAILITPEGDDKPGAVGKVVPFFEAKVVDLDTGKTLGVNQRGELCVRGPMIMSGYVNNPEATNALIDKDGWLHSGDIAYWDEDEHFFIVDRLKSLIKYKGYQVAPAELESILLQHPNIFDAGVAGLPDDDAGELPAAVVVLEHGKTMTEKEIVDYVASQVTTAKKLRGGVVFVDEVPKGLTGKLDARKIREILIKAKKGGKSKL
Chain of Focal adhesion kinase 1 (Homo sapiens) (Q05397 whole entry, looked up): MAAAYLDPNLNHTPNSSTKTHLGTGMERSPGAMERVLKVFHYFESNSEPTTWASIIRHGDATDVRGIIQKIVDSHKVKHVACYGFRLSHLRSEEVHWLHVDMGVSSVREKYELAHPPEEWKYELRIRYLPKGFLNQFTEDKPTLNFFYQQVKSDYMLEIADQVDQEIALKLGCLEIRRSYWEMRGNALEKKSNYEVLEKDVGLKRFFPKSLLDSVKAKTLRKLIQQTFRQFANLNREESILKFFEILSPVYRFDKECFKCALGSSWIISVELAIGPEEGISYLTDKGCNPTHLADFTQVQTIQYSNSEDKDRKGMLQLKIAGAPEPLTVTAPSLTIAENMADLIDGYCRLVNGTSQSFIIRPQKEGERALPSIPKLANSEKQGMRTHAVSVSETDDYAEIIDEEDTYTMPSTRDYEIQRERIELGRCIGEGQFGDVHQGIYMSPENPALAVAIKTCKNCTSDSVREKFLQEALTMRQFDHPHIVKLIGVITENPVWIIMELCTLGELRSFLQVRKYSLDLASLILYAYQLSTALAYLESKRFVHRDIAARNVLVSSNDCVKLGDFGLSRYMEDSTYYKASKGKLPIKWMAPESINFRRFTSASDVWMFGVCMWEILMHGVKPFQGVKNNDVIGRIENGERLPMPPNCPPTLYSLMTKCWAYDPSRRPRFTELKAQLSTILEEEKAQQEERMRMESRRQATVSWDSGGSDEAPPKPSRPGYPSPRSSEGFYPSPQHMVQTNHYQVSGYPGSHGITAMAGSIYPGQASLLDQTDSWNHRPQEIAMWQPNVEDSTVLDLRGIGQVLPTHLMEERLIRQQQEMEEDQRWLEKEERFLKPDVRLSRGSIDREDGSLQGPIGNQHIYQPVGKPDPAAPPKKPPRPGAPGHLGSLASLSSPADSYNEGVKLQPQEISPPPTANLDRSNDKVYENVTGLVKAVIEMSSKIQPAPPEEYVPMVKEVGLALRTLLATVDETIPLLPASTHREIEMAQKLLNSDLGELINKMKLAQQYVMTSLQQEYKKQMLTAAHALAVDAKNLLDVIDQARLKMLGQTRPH
Chain of Fibroblast growth factor 2 (Homo sapiens) (P09038 whole entry, looked up): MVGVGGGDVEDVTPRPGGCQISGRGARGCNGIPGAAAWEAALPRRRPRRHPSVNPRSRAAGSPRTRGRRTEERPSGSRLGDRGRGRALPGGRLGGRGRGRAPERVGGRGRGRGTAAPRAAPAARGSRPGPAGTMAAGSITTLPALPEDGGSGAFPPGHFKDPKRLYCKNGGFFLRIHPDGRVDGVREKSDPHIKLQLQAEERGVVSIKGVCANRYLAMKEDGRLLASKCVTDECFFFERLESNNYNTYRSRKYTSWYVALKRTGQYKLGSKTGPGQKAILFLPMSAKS
Chain of Follistatin (Homo sapiens) (P19883 whole entry, looked up): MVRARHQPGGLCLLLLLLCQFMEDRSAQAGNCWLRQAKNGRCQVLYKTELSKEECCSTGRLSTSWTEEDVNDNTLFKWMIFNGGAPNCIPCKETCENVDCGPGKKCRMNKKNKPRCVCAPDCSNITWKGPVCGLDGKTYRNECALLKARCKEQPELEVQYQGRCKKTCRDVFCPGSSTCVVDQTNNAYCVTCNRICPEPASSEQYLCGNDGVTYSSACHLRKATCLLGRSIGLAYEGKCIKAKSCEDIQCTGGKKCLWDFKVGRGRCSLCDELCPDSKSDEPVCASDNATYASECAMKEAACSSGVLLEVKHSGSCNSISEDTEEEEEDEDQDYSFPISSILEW

On to `CC(C)CNC(=O)[C@@H]1c2ccccc2C(=O)N(Cc2cc(F)cc(C(F)(F)F)c2)[C@H]1c1ccc(CO)cc1`, for which the composite z-score was found to be 0.437 in [1]; 0.538 in assay [2]; 0.0403 in assay [3]; 0.626 in [4]; 1.02 in assay [5]; 0.721 in [6]. Besides, the composite z-score in the assay on Lefty1 was -0.0543; in [8], 0.042. Besides, the figures for the z-score in assay [7] and in assay [9] were 2.47 and -1.38 (inactive), respectively.

With `CC(=O)n1cc(C(O)C2C=CC3C(=O)N(c4ccccc4)C(=O)C3N2Nc2ccccc2)c2ccccc21` (stereo not given), the composite z-score in [1] is 0.917; in assay [2] it was 0.663; in assay [3], 0.0901; in [4], 0.735; in assay [5], 1.36; in [6] it was -0.379. Also, the composite z-score in the assay with Lefty1 is -0.137; in assay [8] it was 1.27. For the same compound, the values for the z-score in assay [7] and in assay [9] were -0.282 and 0.252 (inactive), respectively.

Turning to `C=C(COC)/C(=C/C[C@@H](OC(=O)c1ccncc1)c1ccc(CO)o1)c1cnc2ccccc2c1`, the composite z-score was 1.87 in assay [1]; 1.22 in [2]; 0.268 in assay [3]; 0.973 in assay [4]; 1.47 in assay [5]; 1.61 in assay [6]. For the same compound, the figures for the composite z-score (in the assay with Lefty1; in [8]) were 1.67 and 1.56, respectively. Moreover, the z-score was -0.557 in assay [7] and -2.96 (inactive) in assay [9].

Regarding `CN(C)CCCCNC(=O)[C@H]1C[C@H]2C(=O)N[C@@H](CCCCN(C)C)C(=O)N2[C@H]1c1cccc(OCCO)c1`, the composite z-score amounted to 1.1 in assay [1]; 0.603 in [2]; 0.29 in assay [3]; 0.877 in [4]; 1.3 in assay [5]; 1.23 in assay [6]. Further, the composite z-score in the assay on Lefty1 is 1.64; in [8] it was 1.02. Moreover, the z-score in assay [7] is -0.0557; in assay [9], 0.709 (inactive).

For `COc1ccc(CCNC(=O)[C@@]2(Sc3ccc(C)cc3)CC(=O)N(Cc3cc(C(F)(F)F)cc(C(F)(F)F)c3)[C@@H]2c2ccc(CO)cc2I)cc1`, the composite z-score in assay [1] is -0.361; in assay [2], -0.162; in [3], 0.368; in assay [4] it was 0.562; in assay [5], 0.801; in assay [6], -0.525. The composite z-score with Lefty1 is 0.012; in assay [8], -0.0603. Also, the z-score was 0.345 in [7] and 0.664 (inactive) in assay [9].

For the compound `COC(=O)c1c(CC[C@@H](CO)NC(=O)N[C@H](Cn2cc(-c3ccccc3C)nn2)C(C)C)oc(C(C)=O)c1C(=O)OC`, the composite z-score is 0.0233 in [1]; -0.0523 in assay [2]; 0.14 in assay [3]; 0.335 in [4]; -0.505 in [5]; -0.37 in [6]. Also, the values for the composite z-score (with Lefty1; in [8]) were -0.0683 and 0.567, respectively. In addition, the results for the z-score in assay [7] and in assay [9] were -0.704 and 0.379 (inactive), respectively.

For `C=CCNC(=O)[C@H]1[C@@H]2C(=O)O[C@@H](c3ccccc3)[C@@H](c3ccccc3)N2[C@@H](c2ccccc2OCCO)[C@]12C(=O)N(C(=O)OCCOC)c1ccc(C#CC3=CCCCC3)cc12`, the composite z-score in assay [1] stood at 0.108; in assay [2], 1.24; in assay [3], 0.369; in assay [4], 0.975; in [5], 1.21; in assay [6], 0.685. The composite z-score with Lefty1 was 0.885; in assay [8], 0.993. Also, the results for the z-score in assay [7] and in [9] were -0.295 and -1.48 (inactive), respectively.

Consider `CC(C)CN1C(=O)[C@@]2(c3ccc([N+](=O)[O-])cc3)CC(=O)N(CC34CC5CC(CC(C5)C3)C4)[C@@H]2c2ccc(CO)cc21`, for which the composite z-score was 2.34 in [1]; -0.636 in assay [2]; -0.253 in [3]; 0.233 in assay [4]; -1.16 in [5]; -1.14 in assay [6]. In addition, the values for the composite z-score (in the assay with Lefty1; in assay [8]) were -0.969 and -0.323, respectively. Also, the figures for the z-score in assay [7] and in [9] were -0.422 and 0.0209 (inactive), respectively.

On to `C=C(CCCC)C(=O)CC[C@@H](OC(=O)c1cccnc1)c1ccccc1OCCO`, for which the composite z-score is -0.349 in [1]; -0.107 in assay [2]; -0.0523 in assay [3]; 0.48 in [4]; 0.865 in assay [5]; 1.34 in assay [6]. The composite z-score in the assay with Lefty1 turned out to be 1.56; in assay [8], 0.058. In addition, the figures for the z-score in [7] and in [9] were 1.24 and -0.511 (inactive), respectively.

Consider `NC(=O)NCC#Cc1ccc2c(c1)[C@]1(C(=O)N2)[C@H](C(=O)Nc2nc3ccccc3s2)[C@H]2C(=O)O[C@H](c3ccccc3)[C@H](c3ccccc3)N2[C@@H]1c1ccc(O)cc1`, for which the composite z-score in [1] was -0.198; in [2], 0.52; in assay [3] it was 0.286; in assay [4] it was 0.629; in [5], 1.28; in assay [6], 0.651. Besides, the composite z-score in the assay on Lefty1 came to 0.383; in assay [8], 0.696. The z-score in [7] is -2.41; in [9], -1.76 (inactive).

With `COC(=O)[C@@]1(Cc2ccc(F)cc2)[C@H]2c3cc(C(=O)N4CCCC4)n(CCF)c3C[C@H]2CN1C(=O)c1ccccc1`, the composite z-score was 2.82 in [1]; 1.2 in assay [2]; 1.67 in assay [3]; 0.642 in assay [4]; 0.088 in assay [5]; -0.299 in assay [6]. In addition, the composite z-score in the assay with Lefty1 is -0.427; in assay [8] it was 1.4. Moreover, the z-score in [7] was 0.0101; in [9], 0.125 (inactive).

For `COc1ccc(NN2C(C(O)c3ccccn3)C=CC3C(=O)N(C4CCCCC4)C(=O)C32)cc1` (stereo not given), the composite z-score in [1] stood at 0.914; in assay [2], 1.22; in [3] it was 0.342; in assay [4], 0.955; in [5], 0.888; in assay [6] it was 0.421. Further, the results for the composite z-score (in the assay on Lefty1; in assay [8]) were -0.223 and 0.836, respectively. Further, the z-score in assay [7] was 0.717; in assay [9], -2.74 (inactive).

On to `CCCCC(CC)C(O)C1C=CC2C(=O)N(c3ccccc3)C(=O)C2N1Nc1ccc([N+](=O)[O-])cc1` (stereo not given), for which the composite z-score in [1] worked out at 1.48; in [2] it was 1.23; in assay [3], 0.623; in [4], 1.04; in assay [5], 1.21; in assay [6] it was 0.456. Besides, the composite z-score in the assay on Lefty1 amounted to 0.39; in [8] it was 1.02. In addition, the z-score was -1.19 in [7] and 0.262 (inactive) in assay [9].

`COc1c(C)cc(-c2cc3c(c(Cc4ccccc4)n2)[Si](C(C)C)(C(C)C)OC3)cc1C`: the composite z-score is 0.0134 in assay [1]; -0.006 in assay [2]; 0.212 in assay [3]; 0.0295 in assay [4]; 0.308 in assay [5]; 0.0273 in assay [6]. The figures for the composite z-score (in the assay on Lefty1; in [8]) were 0.708 and -0.063, respectively. For the same compound, the z-score is 0.0666 in assay [7] and 0.674 (inactive) in assay [9].

Regarding `O=C1OCC=C[C@H]2OC34C=CCN(Cn5nnc6ccccc65)C(=O)[C@H]3N(CCCCCCO)C(=O)[C@@H]4[C@@H]12` (stereo not given in full), the composite z-score in [1] was 1.42; in [2], -0.238; in assay [3] it was 0.058; in [4] it was -1.49; in assay [5], -0.982; in [6] it was -0.525. Also, the composite z-score with Lefty1 was -0.835; in [8], -0.544. For the same compound, the z-score was 0.421 in [7] and -0.283 (inactive) in assay [9].

`COC(=O)C1(Cc2ccccc2)C=C2C(=C(c3ccccc3)C(=O)C2C)CN1` (stereo not given): the composite z-score in assay [1] is 1.76; in assay [2] it was 1.11; in [3], -0.0788; in assay [4], 0.152; in [5], -0.111; in assay [6] it was 0.404. The composite z-score with Lefty1 is -0.586; in assay [8], 0.943. For the same compound, the z-score in [7] was 0.408; in assay [9] it was 1.98 (inactive).
